{"source": "the supplement of paper PMC6992640"}
{"tested_on": "WHIM2 (cells of a triple-negative basal-like breast cancer xenograft)", "test": "cell viability of combination (% of vehicle); higher = less cytotoxic", "details": "1 µM; 72 h; partner dose: 10 nM", "protocol": "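PDX cells were treated for 72 h with each drug at 1 µM plus afatinib (10 nM; 1 µM for WHIM30). Luciferase viability is expressed as percent of vehicle.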"}
{"smiles": "CCOc1cc2ncc(C#N)c(Nc3ccc(F)c(Cl)c3)c2cc1NC(=O)C=CCN(C)C", "note": "[Pelitinib (EKB-569)] + CN(C)C/C=C/C(=O)Nc1cc2c(Nc3ccc(F)c(Cl)c3)ncnc2cc1O[C@H]1CCOC1 [Afatinib]", "cell viability of combination": 22.1}
{"smiles": "COC(=O)NC(C(=O)NC(Cc1ccccc1)C(O)CN(Cc1ccc(-c2ccccn2)cc1)NC(=O)C(NC(=O)OC)C(C)(C)C)C(C)(C)C", "note": "(stereo not given) [Atazanavir] + CN(C)C/C=C/C(=O)Nc1cc2c(Nc3ccc(F)c(Cl)c3)ncnc2cc1O[C@H]1CCOC1 [Afatinib]", "cell viability of combination": 54}
{"smiles": "COc1cc2c(Nc3ccc(Br)cc3F)ncnc2cc1OCC1CCN(C)CC1", "note": "[Vandetanib (ZD6474)] + CN(C)C/C=C/C(=O)Nc1cc2c(Nc3ccc(F)c(Cl)c3)ncnc2cc1O[C@H]1CCOC1 [Afatinib]", "cell viability of combination": 24.4}
{"smiles": "COC(=O)c1ccc2c(c1)NC(=O)C2=C(Nc1ccc(N(C)C(=O)CN2CCN(C)CC2)cc1)c1ccccc1", "note": "[Nintedanib (BIBF 1120)] + CN(C)C/C=C/C(=O)Nc1cc2c(Nc3ccc(F)c(Cl)c3)ncnc2cc1O[C@H]1CCOC1 [Afatinib]", "cell viability of combination": 22.5}
{"smiles": "CCOc1nc2cccc(C(=O)OC(C)OC(=O)OC3CCCCC3)c2n1Cc1ccc(-c2ccccc2-c2nn[nH]n2)cc1", "note": "(stereo not given) [Candesartan Cilexetil] + CN(C)C/C=C/C(=O)Nc1cc2c(Nc3ccc(F)c(Cl)c3)ncnc2cc1O[C@H]1CCOC1 [Afatinib]", "cell viability of combination": 50.8}
{"smiles": "CC1(C)CCC(c2ccc(Cl)cc2)=C(CN2CCN(c3ccc(C(=O)NS(=O)(=O)c4ccc(NC(CCN5CCOCC5)CSc5ccccc5)c(S(=O)(=O)C(F)(F)F)c4)cc3)CC2)C1", "note": "(stereo not given) [ABT-263 (Navitoclax)] + CN(C)C/C=C/C(=O)Nc1cc2c(Nc3ccc(F)c(Cl)c3)ncnc2cc1O[C@H]1CCOC1 [Afatinib]", "cell viability of combination": 29.5}
{"smiles": "CCN(CC)CCNC(=O)c1c(C)[nH]c(C=C2C(=O)Nc3ccc(F)cc32)c1C", "note": "[Sunitinib] + CN(C)C/C=C/C(=O)Nc1cc2c(Nc3ccc(F)c(Cl)c3)ncnc2cc1O[C@H]1CCOC1 [Afatinib]", "cell viability of combination": 25.7}
{"smiles": "CC(C)c1nc(CN(C)C(=O)NC(C(=O)NC(Cc2ccccc2)CC(O)C(Cc2ccccc2)NC(=O)OCc2cncs2)C(C)C)cs1", "note": "(stereo not given) [Ritonavir] + CN(C)C/C=C/C(=O)Nc1cc2c(Nc3ccc(F)c(Cl)c3)ncnc2cc1O[C@H]1CCOC1 [Afatinib]", "cell viability of combination": 49}
{"smiles": "CC(Oc1cc(-c2cnn(C3CCNCC3)c2)cnc1N)c1c(Cl)ccc(F)c1Cl", "note": "[(R)-Crizotinib] + CN(C)C/C=C/C(=O)Nc1cc2c(Nc3ccc(F)c(Cl)c3)ncnc2cc1O[C@H]1CCOC1 [Afatinib]", "cell viability of combination": 44.4}
{"smiles": "CCC(NC(=O)C(C)NC)C(=O)N1CC(O)CC1Cc1c(-c2[nH]c3cc(F)ccc3c2CC2CC(O)CN2C(=O)C(CC)NC(=O)C(C)NC)[nH]c2cc(F)ccc12", "note": "(stereo not given) + CN(C)C/C=C/C(=O)Nc1cc2c(Nc3ccc(F)c(Cl)c3)ncnc2cc1O[C@H]1CCOC1 [Afatinib]", "cell viability of combination": 19.1}
{"smiles": "CC1=CC(=O)c2ccccc2C1=O", "note": "[Menadione] + CN(C)C/C=C/C(=O)Nc1cc2c(Nc3ccc(F)c(Cl)c3)ncnc2cc1O[C@H]1CCOC1 [Afatinib]", "cell viability of combination": 50.2}
{"smiles": "COC(=O)C12CCC(C)(C)CC1C1C(=O)C=C3C4(C)C=C(C#N)C(=O)C(C)(C)C4CCC3(C)C1(C)CC2", "note": "(stereo not given) [Bardoxolone methyl] + CN(C)C/C=C/C(=O)Nc1cc2c(Nc3ccc(F)c(Cl)c3)ncnc2cc1O[C@H]1CCOC1 [Afatinib]", "cell viability of combination": 30.4}
{"smiles": "CC(C)(C)c1ccc(C(O)CCCN2CCC(C(O)(c3ccccc3)c3ccccc3)CC2)cc1", "note": "(stereo not given) [Terfenadine] + CN(C)C/C=C/C(=O)Nc1cc2c(Nc3ccc(F)c(Cl)c3)ncnc2cc1O[C@H]1CCOC1 [Afatinib]", "cell viability of combination": 51.1}
{"smiles": "CC(NCCCc1cccc(C(F)(F)F)c1)c1cccc2ccccc12.Cl", "note": "(stereo not given) [Cinacalcet HCl] + CN(C)C/C=C/C(=O)Nc1cc2c(Nc3ccc(F)c(Cl)c3)ncnc2cc1O[C@H]1CCOC1 [Afatinib]", "cell viability of combination": 43.1}
{"smiles": "CC(O)C(=O)O.CC(O)C(=O)O.CN1CCN(c2ccc3c(c2)NC(=C2C(=O)N=c4cccc(F)c4=C2N)N3)CC1", "note": "[Dovitinib Dilactic acid] + CN(C)C/C=C/C(=O)Nc1cc2c(Nc3ccc(F)c(Cl)c3)ncnc2cc1O[C@H]1CCOC1 [Afatinib]", "cell viability of combination": 30.4}
